Screens deposited in PubChem BioAssay by National Center for Advancing Translational Sciences (NCATS).
SNCA viab count: cell viability loss counter-screen; HEK-293-SNCA-luc viability, GF-AFC fluorescence, 24 h; Potency, µM (highest dose often 57.1 µM), inactives show top-dose activity change, negative = cytotoxicity, most hits filed as cytotoxic; 150,000 compounds, 0.12% hits; AID 1671193;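 further: potency means the concentration at half of the fitted maximal effect; 0% = DMSO-treated cells and -100% = medium-only wells without cells; nearly all actives have a fitted effect of over 30% in size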
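Cytotoxicity counterscreen: after 24 h compound treatment of genome-edited SNCA-luciferase HEK-293 cells, live-cell protease substrate GF-AFC read by fluorescence after 30 min; activity scaled between DMSO (0%) and medium-only (-100%), curves Hill-fitted.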
NIH3T3 tox: kills NIH 3T3 cells | NIH 3T3 viability, CellTiter-Glo ATP luminescence, 48-72 h | Potency, µM (series often up to 96.7 µM), inactives show at the top dose activity change, negative = cytotoxicity, usual class: inhibitors | 94,000 compounds, 4.3% hits; further: potency means the concentration at half of the fitted maximal effect; nearly all actives have a fitted effect of over 55% in size
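Cells were seeded at 400 per well, treated with pin-transferred compound, and kept 48 or 72 hr at 37 °C before CellTiter-Glo addition and luminescence imaging of cellular ATP.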
Luciferase inh: blocks purified firefly luciferase enzyme activity. Potency, µM (doses to about 115 µM), actives largely listed as inhibitors. 76,000 compounds, 2.5% hits. purified P. pyralis luciferase, luminescence, biochemical; further: potency means the concentration at half of the fitted maximal effect; nearly all actives have a fitted effect of over 65% in size
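Luminescence read by CCD imaging after purified firefly luciferase (10nM final) was added to substrate buffer holding 10uM D-luciferin and 10uM ATP, pH 7.5, pre-dosed with compound.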
SNCA expr inhib: reduces expression of the alpha-synuclein gene; HEK-293 SNCA-luciferase knock-in, luminescence, 24 h; Potency, µM (titrated, usually from 57.2 µM), for inactives: at the highest dose activity change, negative = inhibition, actives largely listed as inhibitors; 140,000 compounds, 0.17% hits; AID 1671194;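 further: potency means the concentration at half of the fitted maximal effect; plate controls were DMSO cells for no effect and cell-free wells for full effect; nearly all actives have a fitted effect of over 45% in size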
HEK293 tox: kills HEK 293 cells. HEK 293 viability, ATP luminescence (CellTiter-Glo), 48-72 h. Potency, µM (top dose mostly 115 µM), for inactives: top-dose activity change, negative = cytotoxicity, hits mostly inhibitors. 94,000 compounds, 6.6% hits. AID 1345083; further: potency means the concentration at half of the fitted maximal effect; nearly all actives have a fitted effect of over 60% in size
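Cells seeded first (HEK 293, 250 cells/well), then compound added by pintool. Incubation ran 48 or 72 hr at 37 degree Celsius. CellTiter-Glo was added and luminescence imaged after 10 min at room temperature.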
IP6K1 inhibitor: inhibitors of human IP6K1; IP6K1 kinase, ADP-Glo luminescence, 2 h; active compounds read low; activity change, % (series mostly up to about 58 µM); 140,000 compounds, 0.81% hits; AID 1645851; in the data active means activity change below about -25%
Target sequence (Q92551 whole entry, looked up): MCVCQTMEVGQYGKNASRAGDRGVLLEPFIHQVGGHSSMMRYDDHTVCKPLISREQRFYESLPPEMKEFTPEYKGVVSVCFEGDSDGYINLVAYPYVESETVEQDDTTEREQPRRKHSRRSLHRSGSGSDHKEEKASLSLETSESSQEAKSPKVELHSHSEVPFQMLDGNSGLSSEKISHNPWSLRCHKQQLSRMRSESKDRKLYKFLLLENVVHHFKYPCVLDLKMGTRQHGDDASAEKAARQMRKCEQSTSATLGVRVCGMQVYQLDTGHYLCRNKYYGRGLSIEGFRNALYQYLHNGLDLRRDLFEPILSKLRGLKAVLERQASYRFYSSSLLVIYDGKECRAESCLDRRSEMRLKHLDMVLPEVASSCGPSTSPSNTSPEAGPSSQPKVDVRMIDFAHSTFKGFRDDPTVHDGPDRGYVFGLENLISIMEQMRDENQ
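ADP-Glo luminescence measures ADP made by human IP6K1 during a 2 h RT reaction with ATP/IP6 (mix at 1.3 mM/130 uM); top library doses 57.5 and 19.1 uM final.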
IP6K1 conf: human IP6K1 inhibition, confirmatory; shares compounds with IP6K1 inhibitor; recombinant IP6K1 kinase, ADP-Glo luminescence, 2 h; Potency, µM (doses to about 49 µM), without a hit: at the highest dose activity change, negative = inhibition, most hits filed as inhibitors; 1,200 compounds, 13% hits; AID 1645852; further: potency means the concentration at half of the fitted maximal effect; nearly all actives have a fitted effect of over 65% in size
Active calls of the source: *; i = inactive; ? = inconclusive; . = no result shown; ! = a repeat was not active; [ ] = remark or other dose. Only some compounds are listed: those with a hit (about 7.3% of all), similar ones and a draw of the others. Unless noted, the call rests on the fitted dose curve; in most records, active means well fitted curve in the direction sought with a large enough effect; inconclusive means small, poorly fitted or top-dose-only effect, or another doubt; inactive means no such curve, though single readings can be large; an effect the other way counts as inactive or inconclusive. Unless noted, on the % scale 0 is the no-effect control and ±100 the full control effect.

SMILES | SNCA viab count | NIH3T3 tox | Luciferase inh | SNCA expr inhib | HEK293 tox | IP6K1 inhibitor | IP6K1 conf
O=C(NCCCn1ccnc1)c1ccc2nc(-c3ccc(F)cc3)cn2c1 | 0.9% | -12.7% | ? | 162.8% | 4.7% | -2.4 | .
Cc1ccc(S(=O)(=O)N2CCCC(Cn3c(C)nc4cccnc43)C2)cc1Cl (centres undefined) | -11.0% | ? | i | -2.0% | ? | -4.6 | .
COc1ccc(CN2CCN(c3cc(N(C)C)ncn3)CC2CCO)c(C)c1C (centres undefined) | -1.5% | ? | i | 21.3% | ? | -35.3* | -9.4%
Cc1ccc(S(=O)(=O)c2[nH]c(-c3ccccc3)nc2SCC(=O)O)cc1 | -0.6% | . | . | -28.8% | . | -25.6* | -4.8%
CCCCCC(=O)Nc1nc2c(s1)C[C@@H]1[C@](C)(CO)[C@H](O)CC[C@@]1(C)[C@@H]2CC(=O)NC1CCCC1 | -12.4% | ? | i | 1.8% | -18.1% | 0.2 | .
O=C(Nc1nnc(N2CCCCCC2)s1)Nc1cc(F)ccc1F | 7.8% | . | . | 12.4% | . | -29.3* | -10.0%
O=C(NCc1cccs1)C1CCCN(c2nccc(Nc3ccccc3F)n2)C1 (centres undefined) | -11.2%[12.5 µM] | ? | . | -29.3% | ? | 6.9 | .
COc1ccc(CCC(=O)NCc2ccc3c(c2)CCN3C(=O)c2ccc(Cl)cc2)cc1 | ? | . | . | 1.3% | . | -27.6* | 8.8%
CCOc1ccc(C2c3c(oc4ccccc4c3=O)C(=O)N2c2nnc(C)s2)cc1OC (centres undefined) | -3.4% | . | . | 24.2% | . | -36.6* | -9.7%
Fc1cc(-c2cccc3ncc(-c4cnn(C5CCNCC5)c4)nc23)cc(F)c1CN1CCOCC1 | ? | . | . | ? | . | 11.8 | -4.2%
Cc1cc(C(=O)NC2CC(c3nnc(CN(C)C)n3C)C2)c2c(C)noc2n1 (centres undefined) | 15.7% | -15.7% | i | 37.4% | -11.3% | -28.5* | -7.1%
Cc1cccc(CN2CCN(Cc3nc(-c4ccco4)oc3C)C(C)C2=O)c1 (centres undefined) | -0.4% | -3.6% | i | 2.8% | -13.5% | 19.2 | .
C/C=C/C=C/C=C/C(=O)O[C@@H]1[C@@H](OC)C2=C(C(=O)N(C(C)C(=O)O)C2)[C@@]2(C)CCCC(C)(C)[C@H]12 (some centres undefined) | -24.3%[23.9 µM] | . | . | . | . | 10.9 | -5.6%[18.9 µM]
CCn1cc(-c2ccc(Cl)cc2)cc1C(=O)NCCOC | 4.9% | -9.5% | i | 1.8% | -3.9% | -2.6 | .
COc1ccc(-c2ccc3ncc4c(c3c2)n(-c2ccc(N3CCNCC3)c(C(F)(F)F)c2)c(=O)n4C)cn1 | 30.4µM*! | . | . | ? | . | -15.2 | -28.3%
O=C(Cc1ccccc1)N1CCNc2cnc(Nc3ccccc3)nc2C1 | -8.5%[87.6 µM] | -28.6%[138 µM] | i | -27.9%[87.6 µM] | ? | 3.1 | .
Cc1c(C(=O)Nc2cccc(C(F)(F)F)c2)sc2nc[nH]c(=O)c12 | -11.7% | . | . | 53.0% | . | -32.4* | ?
COc1cc2ccccc2cc1C(=O)Nc1ccc2oc(-c3cccc(C)c3)nc2c1 | 5.1% | . | . | 19.9% | . | -27.6* | 25.0%
COC1CN(C2CCN(C(=O)c3cccc4[nH]ccc34)CC2)C12CCOCC2 (centres undefined) | 11.4% | -10.5% | . | -11.0% | -0.9% | -0.5 | .
O=c1cc(C2=CCOCC2)oc2c(-c3cccc4[nH]ccc34)nccc12 | ? | ? | i | -29.5%[87.6 µM] | 39.8µM* | -25.4* | ?
CCc1noc(Cc2c(C)nn(-c3ccccc3)c2C)n1 | 0.0% | -24.2% | i | 28.6% | -9.5% | -28.1* | -15.3%
O=C1CC(c2ccccc2)N(C(=O)CNC(=O)C2(c3ccccc3)CC2)CCCCCN1 (centres undefined) | -6.4% | -7.9% | i | 17.8% | -2.1% | 1.2 | .
COCCN1Cc2[nH]nc(-c3ccccc3OC)c2CC1=O | 6.0%[87.6 µM] | ? | i | 5.5%[87.6 µM] | i | 6.2 | .
O=C(Nc1nnc(N2CCCC2)s1)Nc1cc(F)ccc1F | -5.7% | . | . | 47.1% | . | -12.4 | .
CCC[C@H](NC(=O)C(C#N)=Cc1cccc(Br)n1)c1ccccc1 | ? | . | . | ? | . | . | ?
SMILES | SNCA viab count | NIH3T3 tox | Luciferase inh | SNCA expr inhib | HEK293 tox | IP6K1 inhibitor | IP6K1 conf
COCC1CN(Cc2ccccc2C(F)(F)F)CC12CCNCC2 (centres undefined) | -8.6% | ? | i | 6.3% | ? | 25.1 | .
COCc1nncn1C1CCN(C(=O)c2cccc(OC)c2)CC1 | 4.5% | 0.7% | i | -2.2% | 3.5% | 5.0 | .
O=C(Cn1cc(S(=O)(=O)Cc2cccc(Cl)c2)c2ccccc21)Nc1ccc(F)c(Cl)c1 | -17.0% | . | . | -26.2% | . | -37.3* | 0.4%
COCCCNC(=O)c1cc2c(=O)[nH]c(-c3ccccc3)cn2n1 | -18.9% | -24.9% | i | 0.4% | ? | 3.6 | .
CN(c1cc(=O)c2ccnc(-c3cccc(C(F)(F)F)c3)c2o1)C1CCOCC1 | -0.2%[87.6 µM] | 12.6µM* | i | 7.2%[87.6 µM] | -19.2%[172 µM] | -34.4* | ?
Cc1ccccc1Nc1nc(N)c(C(=O)c2ccccc2Cl)s1 | ? | . | . | -23.1% | . | -51.7* | 3.26µM*
O=C(c1ccc2nnc(-c3ccc(Cl)cc3)n2c1)N1CCOCC1 | 2.0%[87.6 µM] | -18.5%[138 µM] | . | -11.1%[87.6 µM] | -2.2%[172 µM] | 7.5 | .
COc1ccccc1NC(=O)c1c(NC(=O)c2ccccc2Cl)sc2c1CCC2 | 11.4% | . | . | 8.8% | . | -30.5* | 11.5%
COc1ccc(N2CC(c3noc(-c4cc(OC)c(OC)c(OC)c4)n3)CC2=O)cc1OC (centres undefined) | -7.4% | ? | i | 50.4% | ? | -5.1 | .
Cc1ccccc1NC(=O)CCn1nc(-c2ccccc2)c2ccccc2c1=O | -14.8% | . | . | -6.1% | . | -25.5* | -9.5%
Cc1nn2c(c1-c1cccnc1N1CCOCC1)N(C(=O)c1cc3ccccc3n1C)CCC2 | -11.9% | ? | i | -15.2% | -11.1% | 11.2 | .
